The whole screen tested about 5,500 compounds, of which about 2,000 (36%) were called active. Another 18% or so got no clear call; they are omitted. Rule as the data show it: active = normalized growth mostly below about 0.91 (no sharp cut-off); inconclusive = no clear call, values can overlap the other calls; inactive = mostly above about 0.92. The list shows a part of the results.
Assay: chemical genetic growth profiling, strain panel (AID 1159580);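 also: tested at 20 µM; growth read once vehicle control cultures reached saturation at 30 °C; 1 = growth at the plate median or of vehicle wells; lower values mean less growth of the strain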
Details: growth OD

Measured: normalized growth

NC[C@@H]1O[C@H](O[C@@H]2[C@@H](CO)OC(O[C@@H]3[C@@H](O)[C@H](N)C[C@H](N)[C@H]3O[C@H]3O[C@H](CO)[C@@H](O)[C@H](O)[C@H]3N)[C@@H]2O)[C@H](N)[C@@H](O)[C@@H]1O (stereo partly drawn)
inactive: S. cerevisiae deletion strains, locus YJR043C, strain POL32, hits give low values 0.936 | S. cerevisiae deletion strains, locus YJR066W, strain TOR1, hits give low values 0.945 | S. cerevisiae deletion strains, locus YKL009W, strain mrt4, hits give low values 0.982 | S. cerevisiae deletion strains, locus YKL068W, hits give low values 0.993 | S. cerevisiae deletion strains, locus YKL085W, strain MDH1 (second series), hits give low values 0.995 | S. cerevisiae deletion strains, locus YKL085W, strain MDH1, hits give low values 0.995 | S. cerevisiae deletion strains, locus YKL160W, strain elf1, hits give low values 0.996 | S. cerevisiae deletion strains, locus YKL190W, strain CNB1, hits give low values 0.988 | S. cerevisiae deletion strains, locus YKR001C, strain vps1, hits give low values 0.988 | S. cerevisiae deletion strains, locus YKR026C, strain gcn3, hits give low values 0.992 | S. cerevisiae deletion strains, locus YKR091W, strain srl3, hits give low values 0.989 | S. cerevisiae deletion strains, locus YLL001W, strain dnm1, hits give low values 0.985 | S. cerevisiae deletion strains, locus YLL026W, hits give low values 0.987 | S. cerevisiae deletion strains, locus YLL041C, strain sdh2, hits give low values 0.993 | S. cerevisiae deletion strains, locus YLR027C, strain aat2, hits give low values 0.987 | S. cerevisiae deletion strains, locus YLR039C, strain RIC1, hits give low values 0.983 | S. cerevisiae deletion strains, locus YLR058C, strain SHM2, hits give low values 0.978 | S. cerevisiae deletion strains, locus YLR102C, strain apc9, hits give low values 0.989 | S. cerevisiae deletion strains, locus YLR113W, strain HOG1, hits give low values 0.952 | S. cerevisiae deletion strains, locus YLR221C, strain rsa3, hits give low values 0.991 | S. cerevisiae deletion strains, locus YLR258W, strain gsy2, hits give low values 0.993 | S. cerevisiae deletion strains, locus YLR262C, strain YPT6 (second series), hits give low values 1.01 | S. cerevisiae deletion strains, locus YLR262C, strain YPT6, hits give low values 0.973 | S. cerevisiae deletion strains, locus YLR268W, strain sec22, hits give low values 0.986 | S. cerevisiae deletion strains, locus YLR320W, strain mms22, hits give low values 0.997 | S. cerevisiae deletion strains, locus YLR330W, strain CHS5, hits give low values 0.998 | S. cerevisiae deletion strains, locus YLR342W, strain FKS1 (second series), hits give low values 1.09 | S. cerevisiae deletion strains, locus YLR342W, strain FKS1, hits give low values 0.992 | S. cerevisiae deletion strains, locus YLR357W, strain rsc2, hits give low values 0.992 | S. cerevisiae deletion strains, locus YLR370C, strain arc18, hits give low values 0.992 | S. cerevisiae deletion strains, locus YLR371W, strain rom2, hits give low values 1 | S. cerevisiae deletion strains, locus YLR384C, strain iki3, hits give low values 0.99 | S. cerevisiae deletion strains, locus YLR418C, strain cdc73, hits give low values 1.01 | S. cerevisiae deletion strains, locus YML016C, strain PPZ1, hits give low values 0.992 | S. cerevisiae deletion strains, locus YML032C, strain rad52, hits give low values 0.98 | S. cerevisiae deletion strains, locus YML120C, strain ndi1, hits give low values 0.988 | S. cerevisiae deletion strains, locus YML124C, strain tub3, hits give low values 0.985 | S. cerevisiae deletion strains, locus YMR058W, strain fet3, hits give low values 0.988 | S. cerevisiae deletion strains, locus YMR078C, strain ctf18, hits give low values 0.989 | S. cerevisiae deletion strains, locus YMR125W, strain sto1, hits give low values 0.998 | S. cerevisiae deletion strains, locus YMR129W, hits give low values 0.998 | S. cerevisiae deletion strains, locus YMR205C, strain PFK2, hits give low values 0.994 | S. cerevisiae deletion strains, locus YMR223W, strain ubp8, hits give low values 1.01 | S. cerevisiae deletion strains, locus YMR231W, strain pep5, hits give low values 1 | S. cerevisiae deletion strains, locus YMR307W, strain GAS1, hits give low values 1.07 | S. cerevisiae deletion strains, locus YNL067W, strain RPL9B, hits give low values 0.97 | S. cerevisiae deletion strains, locus YNL071W, strain lat1, hits give low values 0.987 | S. cerevisiae deletion strains, locus YNL183C, strain NPR1, hits give low values 0.939 | S. cerevisiae deletion strains, locus YNL209W, strain ssb2, hits give low values 0.999 | S. cerevisiae deletion strains, locus YNL233W, strain BNI4, hits give low values 0.995 | S. cerevisiae deletion strains, locus YNL248C, strain rpa49, hits give low values 0.988 | S. cerevisiae deletion strains, locus YNL250W, strain rad50, hits give low values 0.991 | S. cerevisiae deletion strains, locus YNL271C, strain bni1, hits give low values 0.986 | S. cerevisiae deletion strains, locus YNL298W, strain CLA4, hits give low values 0.989 | S. cerevisiae deletion strains, locus YNL307C, strain MCK1, hits give low values 0.983 | S. cerevisiae deletion strains, locus YNL322C, strain KRE1 (second series), hits give low values 0.989 | S. cerevisiae deletion strains, locus YNR049C, strain mso1, hits give low values 0.993 | S. cerevisiae deletion strains, locus YNR052C, strain pop2, hits give low values 0.998 | S. cerevisiae deletion strains, locus YOL006C, strain TOP1, hits give low values 0.932 | S. cerevisiae deletion strains, locus YOL012C, strain htz1 1.06 | S. cerevisiae deletion strains, locus YOL147C, strain pex11, hits give low values 1 | S. cerevisiae deletion strains, locus YOR001W, strain rrp6, hits give low values 0.985 | S. cerevisiae deletion strains, locus YOR061W, strain CKA2, hits give low values 0.973 | S. cerevisiae deletion strains, locus YOR069W, strain VPS5, hits give low values 0.998 | S. cerevisiae deletion strains, locus YOR070C, strain gyp1, hits give low values 0.995 | S. cerevisiae deletion strains, locus YOR080W, strain dia2, hits give low values 0.989 | S. cerevisiae deletion strains, locus YOR083W, strain WHI5, hits give low values 0.993 | S. cerevisiae deletion strains, locus YOR106W, strain vam3, hits give low values 0.995 | S. cerevisiae deletion strains, locus YOR136W, strain idh2, hits give low values 0.98 | S. cerevisiae deletion strains, locus YOR144C, strain elg1, hits give low values 0.999 | S. cerevisiae deletion strains, locus YOR184W, strain ser1, hits give low values 0.972 | S. cerevisiae deletion strains, locus YOR231W, strain MKK1, hits give low values 0.965 | S. cerevisiae deletion strains, locus YOR265W, strain rbl2, hits give low values 0.992 | S. cerevisiae deletion strains, locus YOR270C, strain vph1, hits give low values 0.966 | S. cerevisiae deletion strains, locus YOR290C, strain snf2, hits give low values 0.989 | S. cerevisiae deletion strains, locus YOR316C, strain cot1, hits give low values 0.979 | S. cerevisiae deletion strains, locus YPL051W, strain arl3, hits give low values 0.989 | S. cerevisiae deletion strains, locus YPL078C, strain atp4, hits give low values 0.99 | S. cerevisiae deletion strains, locus YPL106C, strain sse1, hits give low values 0.967 | S. cerevisiae deletion strains, locus YPL240C, strain hsp82, hits give low values 0.997 | S. cerevisiae deletion strains, locus YPL241C, strain CIN2, hits give low values 0.998 | S. cerevisiae deletion strains, locus YPL256C, strain CLN2, hits give low values 0.968 | S. cerevisiae deletion strains, locus YPR119W, strain clb2, hits give low values 0.99 | S. cerevisiae deletion strains, locus YPR141C, strain kar3, hits give low values 0.988 | S. cerevisiae deletion strains, locus YPR163C, strain tif3, hits give low values 0.998 | S. cerevisiae deletion strains, locus YPR167C, strain met16, hits give low values 0.999 | S. cerevisiae deletion strains, strain wtn01, hits give low values 1.02 | S. cerevisiae strains, strain wild type, hits give low values 0.988

— PubChem BioAssay AID1159580 (chemical genetic matrix, 2015)
